# Hit rate of the full screen: of about 1,100 compounds, about 760 (69%) were called active. No rule for the calls is given here. The set was probably picked from earlier hits. This is one part of the list.
# Experiment: M. tuberculosis growth inhibition, HTS (AID 1259417);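 also: bacteria grown with compound for 5 days at 37 °C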
# Conditions: stronger effect = higher value, concentration not given here
# [1] = M. tuberculosis DsRed fluorescence growth inhibition
# [2] = M. tuberculosis growth inhibition
SMILES,inhibition [1],inhibition [2] [%]
c1ccc(OCc2nn3c(-c4n[nH]c5c4CCC5)nnc3s2)cc1,99.1% (active),99.6
CC12CCC(C(=O)Nc3ccc(OC(F)(F)F)cc3)(CC1=O)C2(C)C (configuration not stated),94.8% (active),81.6
CCOC(=O)c1c(NC(=O)c2cccc(OC)c2)sc(C)c1-c1ccccc1,0.932% (inactive),-15.9
Cc1ccc(-c2nnc3sc(Cc4ccccc4)nn23)cc1,100% (active),99.4
O=C1c2cccc3cccc(c23)C(=O)N1CCN1CCN(CC(O)COCc2ccc(Cl)cc2)CC1 (configuration not stated),-12% (inactive),-24.9
CCn1c(CNc2ccc(F)cc2)nnc1SCC(=O)OC1CCCCC1,0.628% (inactive),-6.89
COc1cccc(C=NNc2nc(=O)[nH]nc2C)c1O,91.7% (active),94.9
CCC1CCCCN1C(=S)NC(=O)c1ccc(F)cc1 (configuration not stated),7.93% (inactive),0.813
CCSc1ccc(CC(=O)Nc2nnc(-c3ccc4c(c3)OCCO4)o2)cc1,2.15% (inactive),7.09
O=C(NCCN1CCOCC1)c1ccc([N+](=O)[O-])cc1[N+](=O)[O-],98.1% (active),94.6
O=C(Nc1nnc(-c2ccccc2)o1)c1nc2ccccc2s1,94.3% (active),94.8
O=C(NCc1nnc2c3ccccc3c(-c3ccccc3)nn12)c1ccc(Cl)cc1,15.3% (inactive),-15.9
Cc1ccc(C(=O)Nc2ccc([N+](=O)[O-])cc2C)cc1I,97.4% (active),83.2
O=C(Oc1cccc2cccnc12)c1ccc(Cl)c(S(=O)(=O)N2CCOCC2)c1,100% (active),101
CC(C)C(=O)Nc1nnc(-c2ccccc2)o1,1.9% (inactive),2.21
O=c1nc2c(O)cccn2c2c1c(=O)[nH]c1ccccc12,-3.23% (inactive),-27.6
Nc1c2c(nc3sc4c(c13)CCCC4)CCCC2,99.7% (active),101
C=CCn1c(=NC(=O)c2ccc([N+](=O)[O-])s2)sc2cc(S(N)(=O)=O)ccc21,59.9% (active),94.9
Cc1cc(C)c2sc(N3CCCC3)nc2c1,100% (active),99.8
COC(=O)CSc1nnc(NC(=O)c2ccc(C(C)(C)C)cc2)s1,99.1% (active),98.3
CN(C)c1ccc(NC(=O)c2ccncc2)cc1,98% (active),100
CCCC(=O)N1CCN(c2ccc(NC(=O)c3ccc(-c4ccc(Cl)cc4)o3)cc2Cl)CC1,0.329% (inactive),-21.3

SMILES,inhibition [1],inhibition [2] [%]
CCOC(=O)COc1ccc(C(=O)Nc2cccc(Cl)c2C)cc1,97.7% (active),97.9
CCCCCCc1cc2cc(C(=O)NC)c(=N)oc2cc1O,-2.33% (inactive),-16.9
O=S1(=O)C=C(Sc2nnc(-c3ccncc3)o2)c2ccccc21,100% (active),101
Cc1ccc2nc(/C(C#N)=C/c3c[nH]c4ccc(Br)cc34)[nH]c2c1,19.3% (inactive),22.8
O=C(Nc1nnc(-c2ccc(Br)cc2)o1)c1cc(Cl)sc1Cl,8.56% (inactive),28.1
COc1ccc(C2CC(c3c(-c4ccccc4)c4cc(Br)ccc4[nH]c3=O)=NN2C(=O)c2ccccc2)cc1 (configuration not stated),9.47% (inactive),8.15
Cc1cc(N2CCCCC2)nc2ccc(NC(=O)c3ccc(Br)o3)cc12,0.712% (inactive),-27.2
CC(=O)N(C)c1ccc(OCC(O)Cn2c3ccc(Cl)cc3c3cc(Cl)ccc32)cc1 (configuration not stated),0.0147% (inactive),-14.7
Cc1cc(Nc2ccc(C)c(C)c2)n2ncc(-c3ccccc3)c2n1,5.96% (active),38.3
COC(=O)c1cc(NC(=O)CC23CC4CC(CC(C4)C2)C3)cc(C(=O)OC)c1,11.6% (inactive),-29
CCOC(=O)COc1ccc2c(=O)cc(-c3ccccc3)oc2c1,89.6% (active),95.3
Cc1cc(Sc2ncnc(N)c2[N+](=O)[O-])ncn1,99.4% (active),100
O=C(Oc1cccc2cccnc12)c1cc2ccccc2oc1=O,99.2% (active),100
COc1cc(Br)cc2cc(C(=O)Nc3cccc(C(F)(F)F)c3)c(=O)oc12,10.9% (inactive),29.4
O=C(Nc1nnc(-c2ccc(Cl)cc2)o1)c1ccco1,20% (active),48.4
Cc1cc(Nc2ccccc2)n(-c2nc3ccccc3[nH]2)n1,86.8% (active),93.2
O=C(Nc1nnc(-c2cc(Cl)ccc2Cl)o1)c1ccc(Cl)cc1Cl,11.8% (inactive),9.57
COc1ccc(Cc2nnc(SCC(=O)Nc3ccc(C(C)C)cc3)o2)cc1,6.85% (inactive),9.66
COc1ccc(C(=O)N2N=C(c3ccccc3)CC2(O)C(F)(F)F)cc1 (configuration not stated),1.52% (inactive),-2.76
O=C(Nc1nnc(-c2ccc(Cl)s2)o1)c1ccc([N+](=O)[O-])o1,95.4% (active),87.9
CC(C)(C)c1ccc(C(=O)Nc2nnc(-c3ccncc3)o2)cc1,64.6% (active),77.1
Cc1ccc(NC(=O)COc2ccc(-n3ccnc3)cc2)cc1Cl,-9.16% (inactive),-12.4

SMILES,inhibition [1],inhibition [2] [%]
O=C(Nc1ccc(N2CCN(Cc3ccccc3F)CC2)cc1)c1ccc([N+](=O)[O-])o1,100% (active),99.7
CC(=O)N1CCN(c2cc3c(cc2F)c(=O)c(C(=O)O)cn3C2CC2)CC1,97.5% (active),97.7
O=S(=O)(Nc1cccc2cccnc12)c1ccc(Br)cc1,73.1% (active),91.6
CSc1ncc(C(=O)Nc2cccc(C(F)(F)F)c2)cn1,12.9% (inactive),15.6
Nc1c(C(=O)Nc2ccc(Br)cc2)sc2nc3c(c(-c4cccs4)c12)CCCC3,5.67% (inactive),-16.7
COC(=O)c1ccc(NC(=O)CSc2nnc(Cc3ccc(OC)cc3)o2)cc1,18.7% (active),53.1
COc1ccc(OC)c(NC(=O)c2cc3cc(Cl)ccc3oc2=O)c1,12.1% (inactive),21.1
Cc1ccc(Oc2cc(NC(=O)CCCn3nc(C)c([N+](=O)[O-])c3C)cc([N+](=O)[O-])c2)cc1,0.414% (inactive),-13.5
CCCCC(=O)Nc1nnc(-c2ccc3c(c2)CCCC3)o1,25.2% (active),57.9
O=C(Nc1nnc(C2=COCCO2)o1)c1ccc(F)cc1,17.6% (inactive),29.2
CCc1cccc2sc(N(CCCn3ccnc3)C(=O)c3cccs3)nc12,88.1% (active),97.7
O=C(OCn1nnc2ccccc2c1=O)c1cccs1,42.4% (active),57.1
O=C(c1ccco1)N(CCCn1ccnc1)c1nc2ccc(Cl)cc2s1,97.8% (active),99.1
CCc1ccc(Oc2nc([N+](=O)[O-])nn2C)cc1,98% (active),95.4
Cc1ccccc1OC(=O)c1sc2ccccc2c1Cl,25.5% (active),64.7
N#CC(=CNc1ccccc1)c1nc2ccccc2[nH]1,34.4% (active),48.7
Cc1ccc(Nc2nc(NCc3ccco3)c3ccccc3n2)cc1,69% (active),45.4
O=C(Nc1sc2c(c1C(=O)NCc1ccco1)CCC2)c1ccccc1[N+](=O)[O-],3.29% (inactive),-5.87
O=C(CSc1nnc(Cc2ccccc2)o1)Nc1ccc2c(c1)OCO2,5.38% (inactive),-1.39
NC1CCN(c2c(F)cc3c(=O)c(C(=O)O)cn(C4CC4)c3c2Cl)C1 (configuration not stated),99.8% (active),100
COc1ccc(C(=O)C(CN2CCOCC2)c2ccccc2)cc1 (configuration not stated),42.8% (active),77
O=C(Nc1ncc(Cc2cccc(C(F)(F)F)c2)s1)c1cccs1,24.1% (inactive),23.5

SMILES,inhibition [1],inhibition [2] [%]
CCN(CC)c1cccc(Oc2nc([N+](=O)[O-])nn2C)c1,96.8% (active),95.7
Cc1cc(C(C)(C)C)ccc1OCCCCn1ccnc1,99.4% (active),99.7
CCOC(=O)COc1ccc2c(C#N)c3ccccn3c2c1,-0.849% (inactive),22.1
CCOC(=O)COc1ccc(S(=O)(=O)N2CCc3ccccc3C2)cc1,80.1% (active),96.9
CCOc1cc(CNC23CC4CC(CC(C4)C2)C3)ccc1OCc1cccs1,99.7% (active),95.9
COc1ccccc1C(=O)Nc1nnc(-c2cc(C)ccc2C)o1,-3.37% (inactive),-7.24
O=C(c1ccc(NC(=O)C2(c3ccccc3)CCCC2)cc1)N1CCCCC1,99.8% (active),99.3
CCOC(=O)c1cc(-c2csc(COc3ccccc3Cl)n2)on1,98.1% (active),98.8
Cc1ccc(-c2csc(Nc3ccc(C(=O)O)c(O)c3)n2)cc1,94.8% (active),94.9
O=C1c2cccc3cccc(c23)C(=O)N1c1ccc2[nH]c(=O)[nH]c2c1,36.4% (active),63.9
Cc1ccc(NC(=O)C(=O)NNC(=O)c2ccco2)cc1Cl,6.77% (inactive),7.85
CC(Nc1nc(N2CCCCC2)nc2ccccc12)c1ccccc1 (configuration not stated),98.6% (active),98.9
c1ccc(C2=Nc3ccccc3OC2)cc1,97.6% (active),97.5
COC(=O)CSc1ncnc2c1cnn2-c1ccc(F)cc1,27.3% (active),86.2
Nc1nnc(Sc2ncccc2[N+](=O)[O-])s1,98.8% (active),98.6
Cc1ccc(C(=O)NCCSC(C)(C)C)cc1[N+](=O)[O-],-1.92% (inactive),-26.5
CCCOc1ccccc1-c1nc(SCC(=O)OCC)n[nH]1,2.36% (active),37.9
COc1c(N2CCNC(C)C2)c(F)cc2c(=O)c(C(=O)O)cn(C3CC3)c12 (configuration not stated),99.5% (active),101
CCOC(=O)CSc1ncnc2c1cnn2-c1ccc(C)cc1C,39.4% (active),77.1
COC(=O)COc1ccc2c(=O)c(-c3ccccc3Cl)coc2c1,74% (active),94.8

# Source: PubChem BioAssay AID1259417 (TB Discovery Research, Infectious Disease Research Institute, 2018)
